# About 83,000 compounds went through this panel and 20% of them were active in at least one assay; those are over-represented in the sample as a whole.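 Results are percent growth after 48 hours of single-concentration exposure. 100 means growth as in untreated cells, lower positive values show inhibition; negative values down to -100 show cell death.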 Activity calls are given as the source filed them. The calls were made as follows: active = growth percent below 10; inactive = the rest.
# System: NCI-H522 lung
# Assay: NCI-60 one-dose screen, 48 h (100 = growth as untreated, 0 = no growth, -100 = all killed)
# Settings: 10 µM unless noted
row,SMILES,growth
1,CCOC(=O)c1ccc[nH]1,88.4% (inactive)
2,COc1cc(Cc2cc(-c3ccccc3)nn(Cc3ccccc3)c2=O)cc(OC)c1OC,28.4% (inactive)
3,O=C(Nc1ccc(Nc2ccncc2)cc1)c1ccc(Nc2ccnc3ccc([N+](=O)[O-])cc23)cc1,102% (inactive)
4,C[C@H]1[C@H](C)CC[C@]2(C(=O)NCCNCCN)CC[C@]3(C)C(=CC[C@@H]4[C@@]5(C)CCC(=O)C(C)(C)[C@@H]5CC[C@]43C)[C@H]12,54.3% (inactive)
5,COc1ccc(C/C(C)=C(\c2ccc(Cl)cc2)c2ccc(OCCN3CCCC3)cc2)cc1,90% (inactive)
6,CCOc1ccc(NC(=O)Nc2ccc(OCC)cc2)cc1,103% (inactive)
7,Cc1ccc(NC(=O)c2cc3ccccc3cc2O)c(C)c1,-1.58% (active)
8,COC(=O)c1c2c(c[n+]([O-])c1C)C(=O)C=C(NCc1ccccc1)C2=O,-57.9% (active)
9,C=C1C(=O)O[C@H]2[C@H]1CC/C(CNC(=O)Cc1c[nH]c3ccccc13)=C\CC[C@@]1(C)O[C@@H]21,-79.4% (active)
10,C#CCOc1ccc2nc(CCl)c(Cl)c(Nc3cccc(C(F)(F)F)c3)c2c1,36.4% (inactive)
11,O=C1/C(=C/c2cccc(Br)c2)COc2ccc(O)cc21,18.9% (inactive)
12,CCN(CC)CCOc1ccc(/C(=C(\C)Cc2ccc(OC)cc2)c2ccc(OC(=O)NCc3ccccc3)cc2)cc1,69.7% (inactive)
13,O=C(CCCCCCCC(=O)N1CCCCC1)N1CCCCC1,88.8% (inactive)
14,Cc1ccc(-c2nc(SCC(=O)N3CCN(c4cc5c(cc4F)c(=O)c(C(=O)O)cn5C4CC4)CC3)nc(Cl)c2C#N)cc1,93.8% (inactive)
15,CSc1ccc2c3c(n(C[C@H](O)CO)c(=O)c2c1)-c1ccccc1C3=O,43.7% (inactive)
16,Cc1cn(C)cn1,89.3% (inactive)
17,C#Cc1cccc(Nc2ncnc3cc(NC(=O)CCl)ccc23)c1,-66% (active)
18,O=S(=O)(NCCNc1nccc(-c2c(-c3ccc(F)c(O)c3)nc3sccn23)n1)c1ccc(Cl)cc1,22.2% (inactive)
19,COc1ccc(C(O)c2cc3c(N)c(C(=O)Nc4cccc5ccccc45)sc3nc2C)cc1 (stereo unspecified),0% (active)
20,O=C(Nc1cc(Cl)ccc1O)c1ccccc1Nc1ccnc(C(F)(F)F)c1,-6.22% (active)
21,COc1ccc(/C=C2\c3cc(OC)c(OC)c(OC)c3CC[C@@H]2O)cc1F,-32.5% (active)
22,CCN(CC)C(=O)C1=C(C)NC(=O)NC1c1ccc2c(c1)OCO2 (stereo unspecified),96.6% (inactive)
23,COc1ccc(C=Nc2c(C(=O)Nc3cccc(Cl)c3C)sc3nc(C)c(C(=O)/C=C/c4ccc(OC)cc4)cc23)cc1,0.467% (active)
24,CC(C)(C)c1ccc(S(=O)(=O)Oc2ccc(-c3sc4cc(OS(=O)(=O)c5ccc(C(C)(C)C)cc5)ccc4c3C(=O)c3ccc(OCCN4CCCCC4)cc3)cc2)cc1,72% (inactive)
25,COc1cc(/C=C/c2cc(/C=C/c3ccc(O)c(OC)c3)n(C(=O)Nc3ccc(Cl)cc3)n2)ccc1O,-4.94% (active)
26,O=c1cc(CP(=O)(O)O)c2cc(O)c(-c3ccccc3)cc2o1,94.7% (inactive)

# System: A549/ATCC NSCLC
# Assay: as above
# Settings: 10 µM unless noted
row,SMILES,growth
1,Cc1nc2sc(C(=O)Nc3cccc(Cl)c3C)c(N)c2cc1C(=O)/C=C/c1ccccc1,10.1% (inactive)
2,CN1CCN(Cc2ccc(NC(=O)c3cncc(C#Cc4cnc(N)cc4C#N)c3)cc2C(F)(F)F)CC1,19.2% (inactive)
3,c1cc(OCCN2CCCC2)ccc1CNc1ccc2nc(CCC3CCCCC3)[nH]c2c1,50.2% (inactive)
4,CCN(CC)CCOc1ccc2c(-c3ccccc3)c(-c3ccc(OC)cc3)c(=O)oc2c1,70.6% (inactive)
5,O=C1/C(=C/c2c[nH]c(=O)[nH]c2=O)SC(=S)N1Cc1ccccc1,101% (inactive)
6,CCN(CC)CCCNc1cc(OC)c(OC)c2cccnc12,56.4% (inactive)
7,COc1cc(Cc2cc(OC)c(O)c(OC)c2)cc(OC)c1O,84.1% (inactive)
8,CSc1ccc(N2C(=N)C(=S)N(c3ccc(C)cc3)C2=O)cc1,87.6% (inactive)
9,CCOC(=O)/C(=C(/C)NCC(C)C)c1cc(O)c(O)c2c(C)cc(=O)[nH]c12,45.2% (inactive)
10,C/C(=C(\c1ccc(OCCN2CCCCCC2)cc1)c1ccc(OC(=O)c2ccccc2)cc1)c1ccc(Cl)cc1,39.1% (inactive)
11,COCCn1cc(-c2csc(-c3c[nH]c4ccc(F)cc34)n2)c2cccnc21,22.1% (inactive)
12,Cc1ccc2cnc(N)c(C#Cc3cc(C(=O)Nc4ccc(CN5CCN(C)CC5)c(C(F)(F)F)c4)cnc3C)c2c1,-85.5% (active)
13,O=C(NNc1nc2cc(F)ccc2n2c(CN3CCOCC3)ccc12)c1ccccc1,2.97% (active)
14,COc1ccc(-c2nc(SCC(=O)Nc3nc4ccc(C)cc4s3)[nH]c(=O)c2C#N)cc1OC,105% (inactive)
15,CCOC(=O)c1ccc[nH]1,93% (inactive)
16,COc1cc(Cc2cc(-c3ccccc3)nn(Cc3ccccc3)c2=O)cc(OC)c1OC,19.9% (inactive)
17,O=C(Nc1ccc(Nc2ccncc2)cc1)c1ccc(Nc2ccnc3ccc([N+](=O)[O-])cc23)cc1,94.7% (inactive)
18,C[C@H]1[C@H](C)CC[C@]2(C(=O)NCCNCCN)CC[C@]3(C)C(=CC[C@@H]4[C@@]5(C)CCC(=O)C(C)(C)[C@@H]5CC[C@]43C)[C@H]12,42.4% (inactive)
19,COc1ccc(C/C(C)=C(\c2ccc(Cl)cc2)c2ccc(OCCN3CCCC3)cc2)cc1,79% (inactive)
20,CCOc1ccc(NC(=O)Nc2ccc(OCC)cc2)cc1,95.9% (inactive)

row,SMILES,growth
1,Cc1ccc(NC(=O)c2cc3ccccc3cc2O)c(C)c1,106% (inactive)
2,COC(=O)c1c2c(c[n+]([O-])c1C)C(=O)C=C(NCc1ccccc1)C2=O,-64.2% (active)
3,C=C1C(=O)O[C@H]2[C@H]1CC/C(CNC(=O)Cc1c[nH]c3ccccc13)=C\CC[C@@]1(C)O[C@@H]21,62% (inactive)
4,C#CCOc1ccc2nc(CCl)c(Cl)c(Nc3cccc(C(F)(F)F)c3)c2c1,94.7% (inactive)
5,O=C1/C(=C/c2cccc(Br)c2)COc2ccc(O)cc21,66.2% (inactive)
6,CCN(CC)CCOc1ccc(/C(=C(\C)Cc2ccc(OC)cc2)c2ccc(OC(=O)NCc3ccccc3)cc2)cc1,48.1% (inactive)
7,O=C(CCCCCCCC(=O)N1CCCCC1)N1CCCCC1,102% (inactive)
8,Cc1ccc(-c2nc(SCC(=O)N3CCN(c4cc5c(cc4F)c(=O)c(C(=O)O)cn5C4CC4)CC3)nc(Cl)c2C#N)cc1,107% (inactive)
9,CSc1ccc2c3c(n(C[C@H](O)CO)c(=O)c2c1)-c1ccccc1C3=O,14.5% (inactive)
10,Cc1cn(C)cn1,94.2% (inactive)
11,C#Cc1cccc(Nc2ncnc3cc(NC(=O)CCl)ccc23)c1,-23.7% (active)
12,O=S(=O)(NCCNc1nccc(-c2c(-c3ccc(F)c(O)c3)nc3sccn23)n1)c1ccc(Cl)cc1,25.7% (inactive)
13,COc1ccc(C(O)c2cc3c(N)c(C(=O)Nc4cccc5ccccc45)sc3nc2C)cc1 (stereo unspecified),11.6% (inactive)
14,O=C(Nc1cc(Cl)ccc1O)c1ccccc1Nc1ccnc(C(F)(F)F)c1,19.7% (inactive)
15,COc1ccc(/C=C2\c3cc(OC)c(OC)c(OC)c3CC[C@@H]2O)cc1F,16.7% (inactive)
16,CCN(CC)C(=O)C1=C(C)NC(=O)NC1c1ccc2c(c1)OCO2 (stereo unspecified),106% (inactive)
17,COc1ccc(C=Nc2c(C(=O)Nc3cccc(Cl)c3C)sc3nc(C)c(C(=O)/C=C/c4ccc(OC)cc4)cc23)cc1,30.8% (inactive)
18,CC(C)(C)c1ccc(S(=O)(=O)Oc2ccc(-c3sc4cc(OS(=O)(=O)c5ccc(C(C)(C)C)cc5)ccc4c3C(=O)c3ccc(OCCN4CCCCC4)cc3)cc2)cc1,87.4% (inactive)
19,COc1cc(/C=C/c2cc(/C=C/c3ccc(O)c(OC)c3)n(C(=O)Nc3ccc(Cl)cc3)n2)ccc1O,4.03% (active)
20,O=c1cc(CP(=O)(O)O)c2cc(O)c(-c3ccccc3)cc2o1,106% (inactive)

# — PubChem BioAssay (NCI)
